The structures appear in SMILES notation. Compounds without any hit were thinned out: in the full panel of roughly 83,000, 20% have a hit.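 Testing used 96-well plates and a 48-hour single-concentration exposure. Example: -40 means 40% of the starting cells died.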 A number with no mark means an inactive call. Calls of active or inactive are those of the source. The calls were made as follows: active = growth percent below 10; inactive = the rest.

In the test the test system is MDA-MB-468 breast. The experiment in a line: NCI-60 one-dose screen, 48 h (100 = growth as untreated, 0 = no growth, -100 = all killed). As to conditions: 10 µM unless noted.
On to `CCCOC(=O)C1(O)CCCC1`, for which the growth is 97.1%.
In the case of `CCOC(=O)c1cnn(CC(C)O)c1NC(=O)NCc1cccc(F)c1` (stereo not given), the growth was 105%.
As for `CSc1[nH]c(=O)ncc1F`, the growth was 98.1%.
For `CN=C(N)N/N=C(\c1ccccc1)c1ccc(Br)cc1` the value was 1.8% (active); for `O=C(Cc1ccc(/C=C/C(=O)c2ncc[nH]2)cc1)Nc1ccc(C(F)(F)F)cc1`, 15.1%.
For `CCCCN1C(=O)CC(SC2CC(=O)N(CCCC)C2=O)C1=O` (stereo not given) the value was 105%; for `O=C1c2ccccc2C(=O)C1c1ccc(Br)cc1`, 115%; for `O=S(=O)(NCCCNc1cc(-c2cn(-c3ccccc3)nc2-c2cccc(O)c2)ccn1)c1cccc2ccccc12`, -18.4% (active).
Consider `C=C1C(=O)O[C@H]2[C@H]1CC/C(COC(=O)NCc1c[nH]c3ccc(F)cc13)=C\CC[C@@]1(C)O[C@@H]21`, for which the growth is -58.1% (active).
For `Cc1cc(N2CCN(CC(=O)Nc3ccc4c(ccn4C)c3)CC2)nc(N2CCCCCC2)n1`, the growth is 65.1%.
The result for `COc1cc2nc(N3CCCC3)nc(NCCc3ccccc3)c2cc1OC` reads 6.66% (active).
As to `NC(=O)c1ccc(C2C3=C(CCCC3=O)OC3=C2C(=O)c2ccccc2C3=O)cc1` (stereo not given), the growth is -30.6% (active).
Turning to `CNC(=O)c1cc(Oc2ccc3c(c2)sc2nc(-c4ccc(NC(=O)[C@@H](NC(=O)OC)C(C)C)cc4)cn23)ccn1`, the growth is 28.4%.
`O=C(CSc1nnc(-c2cc(-c3ccc(Cl)cc3)nc3ccccc23)n1-c1ccccc1)Nc1ccc(Cl)cc1`: the growth is 110%.
The result for `Clc1cccc(Cl)c1/C=C/c1cc(/C=C/c2c(Cl)cccc2Cl)[nH]n1` reads 12.4%; that for `CCN1CCN(CC(=O)Nc2ccc(-c3cn4c(n3)sc3cc(Oc5ccnc(C(=O)NC)c5)ccc34)cc2)CC1`, 74.4%; that for `COC(=O)c1nc(-c2ccccc2)oc1S(=O)(=O)n1nc(-c2ccccc2)cc1N`, 74.6%.
As to `CC(C)(C)c1ccc(OCCCCCCN2CCNCC2)cc1`, the growth is 10.6%.
In the case of `CC(C)(C)c1ccc(C(=O)Nc2sc3c(c2C#N)CCC(=O)C3)cc1`, the growth is 2.73% (active).
For the compound `C(=N\Nc1nc(N/N=C/c2ccc3c(c2)OCO3)nc(N2CCCCC2)n1)/c1ccc2c(c1)OCO2`, the growth is 81.6%.
Take `COc1cc(NC(=O)COc2cc(C)nc3ccc(OC)cc23)cc(OC)c1`: the growth was 76.3%.
The result for `COCCOCCOCc1n(Cc2ccc3ccccc3n2)c2ccccc2[n+]1Cc1ccc2ccccc2n1` reads -17.4% (active).
On to `C1=CC2=CC=C3C=CC=C4C(c5nc6c7ccccc7c7ccccc7c6[nH]5)=CC(=C1)C2C34` (stereo not given), for which the growth was 21.9%.
For `CCOC(=O)C1=CN(C)C=C(C(=O)OCC)C1c1cc(Br)c(OCC)c(OC)c1` the value was 62.1%.
On to `COc1ccc(-c2cc(-c3ccc(OC)c(OC)c3)nc(SCCCCCC(=O)NO)n2)cc1`, for which the growth was 54.8%.
Take `COc1cccc(-c2nn(-c3ccccc3)cc2-c2ccnc(NCCCNS(=O)(=O)c3ccc(C(F)(F)F)cc3)c2)c1`: the growth is -9.51% (active).
In the case of `O=C(Nc1ccc(C(=O)Nc2ccc(C3=NCCCN3)cc2)cc1)Nc1ccc(C2=NCCCN2)cc1`, the growth is 66.6%.
On to `COC(=O)[C@H](Cc1cn(C)cn1)NC(=O)[C@H](CC(=O)OCc1ccccc1)NC(=O)Nc1cc(C(F)(F)F)cc(C(F)(F)F)c1`, for which the growth is -74.2% [100 µM] (active).
For `COc1ccc(-c2cc(C(=O)Nc3ccc(Br)cc3)nc3[nH]c(=O)sc23)cc1` the value was 33.2%; for `CCCCN(CCCC)CC(O)CN(CC)CC` (stereo not given), 101%.
`Cc1nn(-c2ccc(-c3ccc(OC(F)(F)F)cc3)cc2)c2nc(Cc3ccccc3)nc(N)c12`: the growth was 46%.
Take `O=C1c2c(c3c4cc(F)ccc4oc3c3[nH]c4ccccc4c23)C(=O)N1O`: the growth is -5.83% (active).
The result for `COc1ccc(C2=C/C(=C\c3ccc(Cl)cc3)C(=O)NN2C(=S)NN)cc1` reads 82.7%; that for `COc1cc2c(O)n(CCCn3ccnc3)c3c4cnc5cccc(c(=O)c3c2cc1OC)c54`, 4.34% (active); that for `O=C(Cc1ccc(-c2ccc(OCCN3CCOCC3)cc2)cn1)NCc1ccccc1`, -17% (active).
Take `O=S(=O)(NCCCNc1nccc(-c2cn(-c3ccccc3)nc2-c2ccc(Cl)c(O)c2)n1)c1ccccc1`: the growth is 59.7%.
In the case of `O=C(Nc1ccc(-n2ccc3c(NC(=O)c4ccccc4)ncnc32)cc1)c1ccc(Cl)c(C(F)(F)F)c1`, the growth is -5.36% (active).
Regarding `CN(C)Cc1ccc(NC(=O)c2cncc(C#Cc3cnc(N)c4ncccc34)c2)cc1F`, the growth is 72.3%.
On to `O=C1/C=C/[C@@H](O)[C@@H]2C[C@@H](O)C[C@H]2/C=C/CCC[C@H](CCOCc2ccccc2)O1`, for which the growth was -41.9% (active).
Take `CC(Oc1ccc(C(=O)O)cc1C(F)(F)F)c1ccc(Oc2ccccc2)cn1` (stereo not given): the growth was 97.3%.
